Bioassay records: PubChem BioAssay, National Center for Advancing Translational Sciences (NCATS)
This is a sample that favours compounds with a hit; in the whole collection about 7.3% have one here.
AmpC detergent = qHTS Inhibitors of AmpC Beta-Lactamase (assay with detergent). AmpC hydrolysis of nitrocefin, absorbance 480 nm, 0.01% Triton. P00811. Potency, µM (series often up to 114 µM), inactives show top-dose activity change, negative = inhibition, most hits filed as inhibitors. hit rate 0.041% among 370,000;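 further: potency means the concentration at half of the fitted maximal effect; 0% = no-compound wells and -100% = no-enzyme wells; nearly all actives have a fitted effect of over 25% in size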
Target sequence (P00811 whole entry, looked up): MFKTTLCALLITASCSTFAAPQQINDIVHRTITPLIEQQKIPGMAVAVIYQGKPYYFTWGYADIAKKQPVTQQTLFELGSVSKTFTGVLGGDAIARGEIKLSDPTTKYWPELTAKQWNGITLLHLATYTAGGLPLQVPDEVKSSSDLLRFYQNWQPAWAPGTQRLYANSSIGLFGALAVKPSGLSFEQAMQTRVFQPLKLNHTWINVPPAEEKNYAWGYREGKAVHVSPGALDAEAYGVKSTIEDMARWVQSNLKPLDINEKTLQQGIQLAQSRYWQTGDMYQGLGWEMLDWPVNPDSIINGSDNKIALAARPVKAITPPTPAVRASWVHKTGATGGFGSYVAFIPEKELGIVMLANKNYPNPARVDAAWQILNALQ
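AmpC (5.3 nM in the dispensed reagent) in 20 mM phosphate pH 7.0 with 0.01% (detergent screen) or 0.0001% Triton X-100 was preincubated with compounds for 15 min at room temperature. Nitrocefin was then added from an 800 uM solution, and hydrolysis was followed at 480 nm.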
AmpC inh no detg = qHTS Inhibitors of AmpC Beta-Lactamase (assay without detergent); P00811; AmpC nitrocefin hydrolysis, absorbance 480 nm, 0.0001% Triton; Potency, µM (doses to about 57.1 µM), without a hit: at the top dose activity change, negative = inhibition, actives largely listed as inhibitors; hit rate 0.52% among 330,000;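 further: potency means the concentration at half of the fitted maximal effect; plate controls were no compound for no effect and no enzyme for full effect; nearly all actives have a fitted effect of over 20% in size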
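20 mM phosphate pH 7.0 + 0.01% (detergent screen) or 0.0001% Triton X-100; 5.3 nM AmpC reagent; cpd preinc 15 min RT; nitrocefin (800 uM stock) to start; A480 q20 s × 4 min; Activity was normalised to no-enzyme and no-compound control wells.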
HCV inh = qHTS Assay for Inhibitors of Hepatitis C Virus (HCV) | Huh7.5.1 HCVcc-Cre infection, luciferase reporter, 44 h | Potency, µM (doses to about 41.8 µM), inactives show top-dose activity change, negative = inhibition, most hits filed as inhibitors | hit rate 3.4% among 340,000; further: potency means the concentration at half of the fitted maximal effect
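1,000 cells/well; 4 h culture; + compound; + HCVcc-Cre (~0.5 moi); 44 h; luciferase substrate, RT 15 min; read 15 sec.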
HCMV inh = qHTS Assay for inhibitors of the human cytomegalovirus (HCMV) | HFF cells, HCMV-luciferase reporter, 72 h; stronger effect = lower value | activity change, negative = inhibition, % at 57.5 µM | hit rate 4.5% among 410,000 | AID 1259415, 2018; in the data active means activity change below about -60%; inconclusive means no clear call, values can overlap the other calls; inactive means above about -39%
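Screen run at 2 compound doses on HFFs infected with reporter HCMV, MOI 1 PFU/cell. Luciferase activity from cell lysates at 72 h post infection gave inhibition relative to buffer-only and Salinomycin wells.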
FMDV inh = High Throughput Screening for Foot and Mouth Disease Virus Antivirals. FMDV antiviral cell-based qHTS. Potency, µM (highest dose often 57.9 µM), for the others: at the top dose activity change, negative = inhibition, usual class: inhibitors. hit rate 1.2% among 410,000; calls by dose curve; tested in HEK293T cells; further: read-out not given here; potency means the concentration at half of the fitted maximal effect; nearly all actives have a fitted effect of over 45% in size
Starred values were filed as active, the others as inactive. Unless noted, the call rests on the fitted dose curve; in most records, active means well fitted curve in the direction sought with a large enough effect; inconclusive means small, poorly fitted or top-dose-only effect, or another doubt; inactive means no such curve, though single readings can be large; an effect the other way counts as inactive or inconclusive. Unless noted, on the % scale 0 is the no-effect control and ±100 the full control effect.

For COC(=O)CN1C(=O)S/C(=C/c2ccc(N3CCCCC3)o2)C1=O the results were AmpC detergent -1%, AmpC inh no detg 79%, HCV inh inconclusive, HCMV inh -104* and FMDV inh 21%.
`CC(=O)Nc1ccc(NC(=O)C2=COC3=NC(=O)N(Cc4ccccc4C)CCN23)cc1` gave HCMV inh -35.
`O=C(O)c1ccc(NC(=O)c2cn(-c3ccccc3)nc2-c2ccccc2)cc1` gave AmpC detergent -7%, AmpC inh no detg -24%, HCV inh 12%, HCMV inh 23 and FMDV inh 12%.
For Cc1cccc(CNCCn2cc(C(=O)Nc3ccccc3)nn2)c1 the results were FMDV inh 10%.
For CCN1C(=O)C(c2nnnn2-c2c(C)cccc2C)N(CCc2ccccc2)C1=O (stereo unspecified) the results were HCMV inh -8.
Cn1c(CN2CCOCC2)nc2cc(NC(=O)c3ccc(F)cc3)ccc21 was read as AmpC detergent inconclusive, AmpC inh no detg -5%, HCV inh inconclusive and HCMV inh -75*.
For CN(C(=O)c1ccncc1)C1CCCN(Cc2ccccc2F)C1 (stereo unspecified) the results were AmpC detergent 0%, AmpC inh no detg 63%, HCV inh -1%, HCMV inh 1 and FMDV inh -6%.
For Cc1ccc(C)c(CSc2ccc3nnc(-c4ccccn4)n3n2)c1 the results were AmpC detergent -3%, AmpC inh no detg 73%, HCV inh inconclusive, HCMV inh -22 and FMDV inh 22µM*.
Screening Cc1cc(C)c2cc(C#N)c(NCCCNC(=O)c3cccnc3)nc2c1 returned HCMV inh 5 and FMDV inh inconclusive.
For O=C(CCNS(=O)(=O)c1ccccc1C(F)(F)F)NCCCN1CCOCC1 the results were AmpC inh no detg -13%, HCV inh -8%, HCMV inh 7 and FMDV inh -2%.
`CSc1ccccc1OCc1cc(C(=O)N2CCN(c3ccccc3)CC2C)no1` (stereo unspecified) gave AmpC detergent 2%, AmpC inh no detg 2%, HCV inh inconclusive, HCMV inh 70 and FMDV inh 6%.
`Cc1ccc(C(=O)Nc2ccc3c(c2)CCC3)cc1` gave AmpC detergent 0%, AmpC inh no detg -25%, HCV inh -26%, HCMV inh -74* and FMDV inh -20%.
`CC1Sc2ccc(S(=O)(=O)N(C)Cc3ccccc3)cc2NC1=O` (stereo unspecified) gave AmpC detergent 0%, AmpC inh no detg 227%, HCV inh inconclusive, HCMV inh inconclusive and FMDV inh 28µM*.
Screening Cc1ccc(S(=O)(=O)N2CCN(CC(=O)Nc3ccc(N4CCOCC4)cc3)CC2)cc1C returned AmpC detergent -8%, AmpC inh no detg 142%, HCV inh 17%, HCMV inh -27 and FMDV inh -10%.
Screening COc1ccc(OC)c(-c2csc(NC(=O)CSc3ccc([N+](=O)[O-])cc3)n2)c1 returned AmpC detergent inconclusive, AmpC inh no detg -48%, HCV inh 10µM*, HCMV inh -32 and FMDV inh inconclusive.
For CCN(CC)CCN1C(=O)c2ccccc2NC1c1ccc(N(C)C)cc1 (stereo unspecified) the results were AmpC detergent -10%, AmpC inh no detg 19%, HCV inh 12%, HCMV inh 24 and FMDV inh 3.2µM*.
COc1cc(CN=C(C)c2c(O)n(C3CCCCC3)c(=O)[nH]c2=O)cc(OC)c1 was read as AmpC detergent 10%, AmpC inh no detg 14%, HCV inh 10µM*, HCMV inh 65 and FMDV inh inconclusive.
For O=[N+]([O-])c1cc(-c2ncccn2)c([N+](=O)[O-])s1 the results were AmpC detergent -10%, AmpC inh no detg -16%, HCV inh inconclusive, HCMV inh -27 and FMDV inh 40µM*.
